AMA1 RON2 block – qHTS for Inhibitors of AMA1-RON; Towards Development of Antimalarial Drug Lead: Primary Screen. Plasmodium falciparum AMA1 (3D7) - RON2 peptide interaction. AlphaScreen AMA1-biotinylated RON2 peptide binding. Potency, µM (titrated, usually from 58.2 µM), hits mostly inhibitors. actives 0.2% (n = 360,000); also: nearly all actives have a fitted effect of over 45% in size
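AMA1 (3D7) with his tag at 25 nM final met compounds first, then biotinylated RON2 peptide at 25 nM; detection used donor plus acceptor beads, 10 µg/mL apiece, read by AlphaScreen after 30 min at room temperature.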
AmpC inh no detg – qHTS Inhibitors of AmpC Beta-Lactamase (assay without detergent); AID 485341, 2010; Potency, µM (highest dose often 57.1 µM), hits mostly inhibitors; P00811; actives 0.52% (n = 330,000); AmpC nitrocefin hydrolysis, absorbance 480 nm, 0.0001% Triton; also: nearly all actives have a fitted effect of over 20% in size
Target sequence (P00811 whole entry, looked up): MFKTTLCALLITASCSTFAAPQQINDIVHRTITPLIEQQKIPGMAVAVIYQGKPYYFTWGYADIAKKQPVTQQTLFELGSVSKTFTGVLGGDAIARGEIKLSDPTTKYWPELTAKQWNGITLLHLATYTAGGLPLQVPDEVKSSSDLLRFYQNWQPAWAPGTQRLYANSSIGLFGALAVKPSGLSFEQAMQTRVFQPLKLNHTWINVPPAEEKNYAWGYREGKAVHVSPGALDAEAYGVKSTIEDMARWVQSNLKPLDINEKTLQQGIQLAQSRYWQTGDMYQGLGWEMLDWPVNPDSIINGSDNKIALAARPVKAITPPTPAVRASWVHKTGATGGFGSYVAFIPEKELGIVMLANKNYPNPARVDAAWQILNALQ
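AmpC (5.3 nM in the dispensed reagent) in 20 mM phosphate pH 7.0 with 0.01% (detergent screen) or 0.0001% Triton X-100 was preincubated with compounds for 15 min at room temperature. Nitrocefin was then added from an 800 uM solution, and hydrolysis was followed at 480 nm.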
Pf growth 48h – Primary qHTS for delayed death inhibitors of the malarial parasite plastid, 48 hour incubation; P. falciparum luciferase growth in erythrocytes, 48 h; Potency, µM (series often up to 28.7 µM), most hits filed as inhibitors; actives 5.9% (n = 310,000)
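Growth was read as firefly luciferase luminescence after a 48 h, 37 C, 5% CO2 exposure of compounds to reporter-bearing P. falciparum cultures (0.1% parasitemia, 2% hematocrit final) in Albumax-supplemented RPMI 1640.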
Pf growth 96h – Primary qHTS for delayed death inhibitors of the malarial parasite plastid, 96 hour incubation. Potency, µM (series often up to 28.7 µM), most hits filed as inhibitors. AID 504834, 2011. P. falciparum luciferase reporter growth, 96 h. actives 6.9% (n = 320,000)
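Compounds incubated with erythrocytes infected by luciferase-expressing P. falciparum (2% hematocrit, 0.05% parasitemia final) for 96 hours, 37 C in 5% CO2. Growth inhibition scored as decreased luciferase luminescence.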
AmpC detergent – qHTS Inhibitors of AmpC Beta-Lactamase (assay with detergent); AID 485294, 2010; AmpC hydrolysis of nitrocefin, absorbance 480 nm, 0.01% Triton; actives 0.041% (n = 370,000); Potency, µM (top dose mostly 114 µM), actives largely listed as inhibitors; also: nearly all actives have a fitted effect of over 25% in size
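20 mM phosphate pH 7.0 + 0.01% (detergent screen) or 0.0001% Triton X-100; 5.3 nM AmpC reagent; cpd preinc 15 min RT; nitrocefin (800 uM stock) to start; A480 q20 s × 4 min; Activity was normalised to no-enzyme and no-compound control wells.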
HCV inh – qHTS Assay for Inhibitors of Hepatitis C Virus (HCV) | actives 3.4% (n = 340,000) | Potency, µM (titrated, usually from 41.8 µM), most hits filed as inhibitors | Huh7.5.1 HCVcc-Cre infection, luciferase reporter, 44 h | AID 651820, 2012
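Antiviral activity was scored by luciferase reporter output from cells infected with HCVcc-Cre (~0.5 moi) in presence of compound, 44 h infection period, cells seeded 1,000/well 4 h prior.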
Numbers stand for hits; - = inactive; ? = inconclusive; . = no result shown; [ ] = remark or other dose. Most compounds without a hit are left out; they make up all but 11% or so of the library. Calls follow the shape of the dose curve; as a rule, active = well fitted curve in the direction sought with a large enough effect; inconclusive = small, poorly fitted or top-dose-only effect, or another doubt; inactive = no such curve, though single readings can be large; an effect the other way counts as inactive or inconclusive.

SMILES	AMA1 RON2 block	AmpC inh no detg	Pf growth 48h	Pf growth 96h	AmpC detergent	HCV inh
Cc1c(C(=O)Nc2c(F)cccc2F)sc2ncn(Cc3ccccc3F)c(=O)c12	.	.	.	.	-	.
Cc1cccc(OCC(=O)Nc2ccc3c(c2)nc(CCNC(=O)c2ccco2)n3C)c1	.	.	.	.	-	.
Cc1nc2ccccc2c(=O)n1Nc1cccc(Cl)c1	-	-	2.9µM	5.9µM	-	-
Cc1cccc(C)c1N1CCN(c2ccc3nnc(C(F)(F)F)n3n2)CC1	-	-	9.3µM	.	-	-
CCCn1nc(NC(C)=O)c2cc3cccc(C)c3nc21	-	-	-	-	-	11µM
COc1ccc(NS(=O)(=O)c2ccc(-c3n[nH]c(=S)n3Cc3ccccc3)cc2)cc1	-	7.9µM	?	-	-	-
Cc1ccccc1OCCCCn1nnc2sc3c(c2c1=O)CCC(C)C3 (configuration not stated)	.	.	.	.	-	.
CCOc1ccc(CCNC(=O)Cc2ccc(NC(=O)N3CCSc4ncccc43)cc2)cc1	.	.	.	.	-	.
COc1ccc(NC(=O)COc2ccc(N(C)S(=O)(=O)c3ccc(C)cc3)cc2)cc1	-	-	-	-	?	?
COc1cc(/C=C/C(=O)Nc2cc(C(F)(F)F)ccc2Cl)cc(OC)c1OC	-	-	10µM	2.6µM	-	?
COc1cc(OC)cc(C(=O)Nc2ccccc2N2CCOCC2)c1	-	-	?	-	-	?
Cc1ccc(CNC(=O)CN2Cc3ccccc3C2=O)cc1	.	.	.	.	-	.
COC(=O)c1ccccc1NC(=O)NCCc1c(C)nn(C)c1C	.	.	.	.	-	.
O=C(Cn1c(=O)oc2cc(Cl)ccc21)Nc1cccc(C(F)(F)F)c1	.	.	.	.	-	.
CCOC(=O)c1sc(=S)n(-c2cc(OC)ccc2OC)c1N	-	-	-	9.3µM	-	-
COc1ccc(S(=O)(=O)N2CCCCCC2)cc1C(=O)Nc1cc(C)ccn1	-	-	9.3µM	10µM	?	-
Cc1cccn2c(=O)c(C=C(C#N)C#N)c(N3CCN(c4cccc(Cl)c4)CC3)nc12	-	-	7.4µM	?	-	-
CC1CN(CC(O)COc2ccccc2C(C)(C)C)CC(C)O1 (configuration not stated)	-	-	2.33µM	8.28µM	-	-
O=C(NCC(=O)N(Cc1ccccc1)C(C(=O)NC1CCCC1)c1ccco1)c1ccco1 (configuration not stated)	-	-	-	5.22µM	-	-
O=C(NNC(=S)Nc1ccccc1)c1cc(-c2cccnc2)nc2ccccc12	-	-	?	1.2µM	-	-
CCCCCCCn1ccc(=N)cc1	-	-	0.928µM	.	-	0.562µM
O=C(CSc1nccc(=O)[nH]1)NC1CCCCCC1	-	-	.	.	.	-
C=CCOC(=O)/C(=C\c1cccc2ccccc12)NC(=O)c1ccccc1	-	-	?	-	-	7.9µM
CCOc1ccc(NC(=O)[C@H]2O[C@@H]3OC(C)(C)O[C@@H]3[C@H]3OC(C)(C)O[C@H]32)cc1	.	.	.	.	-	.
CCOC(=O)C(C)Nc1ncnc2onc(C)c12 (configuration not stated)	.	.	.	.	-	.
SMILES	AMA1 RON2 block	AmpC inh no detg	Pf growth 48h	Pf growth 96h	AmpC detergent	HCV inh
Cc1nc(NC(=O)c2ccccc2)sc1-c1csc(NCCc2ccccc2)n1	-	-	.	4.1µM	-	10µM
c1ccc(-c2c[n+]3c(n2-c2ccccc2)CCC3)cc1	-	-	0.83µM	?	-	?
O=C(Nc1cccc(-c2ccc(N3CCOCC3)nn2)c1)c1ccc(Cl)cc1	-	32µM	-	-	?	?
CC(=O)Nc1nn(C)c2nc3cc(C)ccc3cc12	-	-	-	-	?	?
COc1ccc(Cl)cc1C(=O)NCc1nc(-c2cccc(C)c2)no1	.	.	.	.	-	.
Oc1ccccc1/C=N/n1cnnc1	-	-	.	-	-	-
CNC(=S)NNC(=O)c1sccc1OCc1cccc(C(F)(F)F)c1	-	-	?	13.1µM	-	-
Cn1c(=S)[nH]c2cccnc21	-	-	-	8.3µM	?	-
Cc1cc(-n2c(C)cc(C(=O)CSc3nnc4sc5ccccc5n34)c2C)no1	-	-	-	-	?	-
CC(C)(CNC(=O)c1cc([N+](=O)[O-])ccc1N1CCC(Cc2ccccc2)CC1)N1CCOCC1	-	-	9.3µM	?	-	?
CN1CCN(c2ccc(-c3ccc4ccccc4n3)cc2)CC1	-	-[2.29 µM]	-	-[5.75 µM]	-	16µM
CCN1C(=S)N[C@@H](CCc2ccccc2)C(C(=O)OC)=C1C	-	-	?	9.3µM	?	-
